Bioassay records deposited in PubChem BioAssay by The Scripps Research Institute Molecular Screening Center.
Most compounds without a hit are left out; they make up all but 4.1% or so of the library.
hcDAF12 agonist: activators of H. contortus DAF-12 nuclear receptor | HEK293 hcDAF-12 lit1-tk-luc reporter, luminescence; 0% DMSO, 100% Δ7-dafachronic acid | activation, % at 6.8 µM | hit rate 1.4% among 370,000;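 active means activation above the mean of all tested compounds plus 3 SD, cut at about 5.5% in these data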;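 further: 100% = response to 3 µM Δ7-dafachronic acid high control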
DAX1 inh-1: inhibits human nuclear receptor DAX1; P51843; HEK293 Gal4-DAX1 luciferase reporter, luminescence; inhibition, % at 6.75 µM; hit rate 0.99% among 340,000; AID 504766;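 active means inhibition above the mean over all tested compounds plus 3 SD, cut at about 4.2% in these data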;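 further: 0% = DAX1-transfected cells with DMSO and 100% = empty-vector control cells with DMSO; inhibition shows as a rise in luminescence from relieved DAX1 repression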
Target sequence (P51843 207-470 limits assumed): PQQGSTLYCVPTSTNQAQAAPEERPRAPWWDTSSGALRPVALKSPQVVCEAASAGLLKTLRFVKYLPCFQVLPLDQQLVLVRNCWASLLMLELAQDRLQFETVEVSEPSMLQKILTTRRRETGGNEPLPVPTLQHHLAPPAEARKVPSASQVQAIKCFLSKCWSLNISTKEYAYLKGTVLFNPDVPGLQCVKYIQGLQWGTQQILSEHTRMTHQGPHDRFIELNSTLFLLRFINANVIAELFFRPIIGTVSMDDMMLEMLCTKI
ssDAF12 agonist: S. stercoralis DAF-12 activation, primary screen; hit rate 1% among 370,000; HEK293 ssDAF-12/GRIP1 lit1-tk-luc reporter, luminescence; % of 3 µM dafachronic acid response; activation, % at 6.8 µM;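 active means activation above the mean over all tested compounds plus 3 SD, cut at about 0.9% in these data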;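 further: 0% = DMSO-only wells and 100% = 3 µM delta7-dafachronic acid wells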
DAX1 inh-2: blocks DAX1 repression of SF-1 activated StAR promoter; inhibition, % at 6.8 µM; hit rate 1.1% among 370,000; HEK293T StAR-luciferase reporter, SF-1/DAX-1 repression relief; AID 652010;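 active means inhibition above the mean over all tested compounds plus 3 SD, cut at about 3.6% in these data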;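 further: 0% = DAX-1 cells with DMSO and 100% = cells lacking DAX-1 with DMSO; higher inhibition means more luminescence from relief of DAX-1 repression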
hgDAF12 agonist: activates the H. glycines DAF-12 receptor ligand-binding domain; HEK293 GAL4-hgDAF12 UAS-luciferase reporter, agonist luminescence; normalized to butyrate control; activation, % at 6.8 µM; hit rate 1.8% among 370,000;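 active means activation above a cutoff set at the mean of all screened compounds plus 3 SD, cut at about 10% in these data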;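 further: 0% = DMSO wells and 100% = sodium butyrate wells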
DAX1 inh confirm: confirmation of human DAX1 (NR0B1) inhibitors | AID 652134 | hit rate 87% among 2,400 | inhibition, % at 6.8 µM | HEK293T StAR-promoter luciferase reporter, SF-1/DAX-1 repression | shares compounds with DAX1 inh-2;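 active means inhibition above the average of every tested compound plus 3 SD, cut at about 3.8% in these data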;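 further: 0% = DAX-1 cells with DMSO and 100% = no DAX-1 control cells with DMSO; active compounds raise luminescence by relieving repression of the StAR reporter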
Target sequence (P51843 whole entry, looked up): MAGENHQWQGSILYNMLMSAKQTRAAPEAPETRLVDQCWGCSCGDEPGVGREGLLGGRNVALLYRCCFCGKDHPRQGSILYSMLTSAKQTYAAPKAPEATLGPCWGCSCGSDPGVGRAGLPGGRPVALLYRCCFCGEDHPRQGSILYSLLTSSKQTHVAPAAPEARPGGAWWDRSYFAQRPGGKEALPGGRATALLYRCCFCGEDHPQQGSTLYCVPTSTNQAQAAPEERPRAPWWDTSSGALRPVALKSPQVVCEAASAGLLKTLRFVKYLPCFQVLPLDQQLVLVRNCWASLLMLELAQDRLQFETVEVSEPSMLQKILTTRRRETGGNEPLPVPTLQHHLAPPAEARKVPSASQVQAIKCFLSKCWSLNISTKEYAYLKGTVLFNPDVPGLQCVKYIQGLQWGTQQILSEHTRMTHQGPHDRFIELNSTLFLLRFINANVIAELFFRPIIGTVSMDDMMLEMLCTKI
SF1 AF2mut Luc: nonselective inhibitor or artifact in SF-1 mutant DAX1 counter-screen; shares compounds with DAX1 inh-2; HEK293 StAR-luciferase, SF-1 AF2 mutant, luminescence; inhibition, % at 6.8 µM; hit rate 78% among 2,400;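 active means inhibition above the mean of all tested compounds plus 3 SD, cut at about 3% in these data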;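 further: 0% = DAX-1 transfected cells with DMSO and 100% = cells without DAX-1 with DMSO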
LXRb hcDAF ctr: activates human LXR-beta, counter-screen for hcDAF-12 agonists; shares compounds with hcDAF12 agonist; HEK293 Gal4-LXR tk-luc reporter, luminescence, 24 h; normalized: DMSO 0%, positive control 100%; activation, % at 6.8 µM; 3,400 tested, under 10 active;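 active means mean percent activation of the reporter above a cutoff set as the average over tested compounds plus their standard deviation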
hcDAF12 ag: hcDAF-12 agonism, confirmation assay | shares compounds with hcDAF12 agonist | HEK293 hcDAF-12 lit1-tk-luc reporter, luminescence; % of Δ7-dafachronic acid response | activation, % at 6.8 µM | hit rate 61% among 3,400 | AID 743032;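 active means mean activation across triplicate tests above the threshold derived from the earlier primary screen, cut at about 5.5% in these data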;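 further: 0% = DMSO only wells and 100% = 3 µM Δ7-dafachronic acid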
Active calls of the source: *; . = no result given.

SMILES | hcDAF12 agonist | DAX1 inh-1 | ssDAF12 agonist | DAX1 inh-2 | hgDAF12 agonist | DAX1 inh confirm | SF1 AF2mut Luc | LXRb hcDAF ctr | hcDAF12 ag
CC(C)(C)c1ccc(/C=N/NC(=O)c2ccccn2)cc1 | 7.2* | -2 | 0 | 12* | 13* | 14* | 6.2* | 2 | 9.5*
O=C(/C=C/Nc1ccc(Br)cc1F)c1ccccc1 | 5 | -2 | 0 | 3 | 2 | . | . | . | .
N/C(=N\OC(=O)/C=C/c1ccc(Br)cc1)c1ccccn1 | 8.0* | 0 | 2.2* | 4.7* | 12* | 9.3* | 7.0* | 1 | 8.3*
Cc1csc(NC(=O)c2cncc(Br)c2)n1 | 6.8* | 0 | 0 | 5.2* | 11* | 13* | 7.8* | 1 | 4
COc1c(O)cc2oc(-c3ccc(O)cc3)cc(=O)c2c1O | 9.6* | 0 | 0 | 5.2* | 11* | 10* | 2 | 2 | 6.8*
COC(=O)c1cccc(Cn2ccc3ccc(-c4ccc5ccn(C(=O)c6cccc(OC)c6)c5c4)cc32)c1 | 1 | . | -1 | -2 | -1 | . | . | . | .
COc1ccc(C(=O)N=c2sc3ccccc3n2C)cc1 | 13* | 4.7* | 2.8* | 5.8* | 16* | 11* | 7.0* | 2 | 19*
COc1ccc(C(=O)Nc2ccc(N3CCN(C)CC3)cc2)cc1 | 2 | 2 | 1 | 2 | 8 | . | . | . | .
COC(=O)[C@]12C[C@H](CC(=O)N3CCN(C(=O)C4CC4)CC3)C(=O)N(Cc3ccco3)C1=C[C@H](C1CCCC1)O[C@@H]2C | 1 | . | 0 | 0 | 1 | . | . | . | .
c1ccc(-c2nc(NCc3cccnc3)c3ccccc3n2)cc1 | . | 0 | . | . | . | . | . | . | .
S=C(Nc1ccccc1)Nc1ccc2cn[nH]c2c1 | 2 | 3 | 0 | 1 | 5 | . | . | . | .
COc1ccc(S[C@]2(C(=O)N3CCOCC3)CC(=O)N(C(=O)/C=C/c3ccccc3)[C@@H]2c2ccc(OC)cc2)cc1 | -3 | . | -1 | -3 | 2 | . | . | . | .
COC(=O)[C@]12C[C@H](CC(=O)NCCCN3CCCC3=O)C(=O)N(CCc3ccc(OC)c(OC)c3)C1=C[C@H](C1CCCC1)O[C@@H]2C | -2 | . | -2 | 0 | -1 | . | . | . | .
COCCn1c(C)cc(C(=O)COC(=O)c2cccnc2SC)c1C | 7.7* | 2 | 0 | 5.8* | 9 | 16* | 5.6* | 2 | 9.4*
CS(=O)(=O)N1N=C(c2ccc(Br)cc2)CC1c1ccc2c(c1)OCO2 (stereo unspecified) | . | 2 | . | . | . | . | . | . | .
Cc1ccnc(N/N=C/c2ccccc2)n1 | 17* | 1 | 0 | 4.6* | 13* | 11* | 6.3* | 1 | 3
CN(C)c1ccc(/C=N/NC(=O)c2ccco2)cc1 | 10* | 0 | 1.2* | 4.6* | 14* | 14* | 7.1* | 1 | 5
COc1ccc(Cl)c2c1[nH]c1nc(SCc3ccccn3)nnc12 | 8.6* | 2 | 1.6* | 11* | 15* | 10* | 3 | 1 | 6.1*
CCOC(=O)CC[C@H]1CC[C@]2(CCCN(S(=O)(=O)C3CCCCC3)C2)O1 | 0 | . | -1 | -1 | 0 | . | . | . | .
COc1cc(-c2cc(=O)c3ccc(O)cc3o2)cc(OC)c1OC | -3 | . | -1 | -1 | -3 | . | . | . | .
CCOC(=O)C(Cc1ccccc1)CP(=O)(OC)[C@@H](C)NC(=O)OCc1ccccc1 (stereo partly specified) | -2 | . | 0 | -1 | -2 | . | . | . | .
CC(=O)Nc1ccc(NC(=O)CSc2nnc(NC(=O)c3cccc(F)c3)s2)cc1 | 12* | -1 | 1.1* | 7.5* | 9 | 4.6* | 4.6* | 0 | 4
COc1ccc(OCCSc2ncccn2)cc1 | 6.9* | 2 | -1 | 4.8* | 12* | 11* | 7.8* | 1 | 6.6*
Cc1ccc(/C=N/Nc2cccc(C(=O)O)c2)s1 | 12* | -4 | 2.5* | 8.3* | 27* | 17* | 8.5* | 2 | 14*
Cc1ccccc1-c1nc(-c2ccccn2)no1 | 5 | -3 | -1 | 1 | -3 | . | . | . | .
SMILES | hcDAF12 agonist | DAX1 inh-1 | ssDAF12 agonist | DAX1 inh-2 | hgDAF12 agonist | DAX1 inh confirm | SF1 AF2mut Luc | LXRb hcDAF ctr | hcDAF12 ag
COc1cccc(NC(=O)Nc2nccc(C)n2)c1 | 8.1* | -2 | 0 | 5.0* | 13* | 13* | 5.3* | 1 | 4
CCCc1nc2ccc(C)cn2c1Cc1ccccc1 | 7.2* | . | 1.3* | 4.6* | 7 | 2 | 3.8* | 0 | 7.3*
COc1ccc(C2CC(=O)C(c3ccccc3OC)=CN2Cc2ccccc2)cc1 (stereo unspecified) | -3 | . | -1 | -2 | 3 | . | . | . | .
O=C(Nc1nc2ncccn2c1-c1ccc(F)cc1)C1CC1 | -3 | . | -1 | 0 | -1 | . | . | . | .
CCC(CC)c1nnc(NC(=O)c2ccc3ccccc3n2)s1 | 11* | 2 | 2.1* | 4.6* | 10 | 10* | 6.8* | 1 | 11*
O=C(NCc1ccccc1)[C@H]1CCCN1C(=O)[C@H]1CCCN1C(=O)c1ccc(F)c(F)c1 | -2 | . | 0 | 0 | 1 | . | . | . | .
COc1ccccc1-c1nc(-c2ccc(Br)o2)no1 | 26* | 2 | 4.5* | 7.9* | 20* | 17* | 8.2* | 2 | 21*
CC(C)(C)c1ccc(Nc2n[nH]c3ccccc23)cc1 | 13* | . | 2.9* | 11* | 28* | 12* | 4.6* | 2 | 20*
CSc1ccc(/C=C/c2ccc3cccc(O)c3n2)cc1 | 22* | 0 | 3.2* | 5.0* | 34* | 16* | 7.1* | 2 | 11*
Fc1ccc(-c2nc3c(Cl)cc(C(F)(F)F)cn3c2Cl)cc1 | 9.6* | 7.9* | 0 | 1 | 6 | . | . | 1 | 8.7*
Cc1ccc(/C=C/C(=O)N2CCc3ccccc32)o1 | 13* | 2 | 1.3* | 5.2* | 13* | 16* | 7.3* | 2 | 9.9*
CCCCc1nc2cc(C(=O)N(C)C3CCOCC3)ccc2o1 | 7.6* | 1 | 1 | 4.6* | 10 | 5.5* | 6.8* | 0 | 3
Cc1ccsc1/C=N/Nc1cccc(C(=O)O)c1 | 10* | -8 | 1 | 11* | 17* | 19* | 11* | 2 | 19*
CCCCCn1c(=O)[nH]c2cc(C(=O)O)ccc2c1=O | -2 | 0 | -2 | 0 | -2 | . | . | . | .
CCN(CC)C(=O)CC[C@@H]1CC[C@]2(CCCN(C(=O)c3cccnc3)C2)O1 | 1 | . | -1 | 0 | -3 | . | . | . | .
